Consider 40 compounds from PubChem BioAssay (EPA / NIEHS).

Structures are written as SMILES. Where “and” joins values, the source holds several entries; their conditions need not be identical. Identical values can stand only once. Calls of active or inactive are those of the source. How the source made its calls: active means hit-call score of the fitted dose curve at least 0.9, where 1 is the maximum; inactive means score below 0.9.

Usually AC50 stands for the midpoint of the concentration-response curve, whichever way the signal moves.

Read-out in the assay: Insulin-like growth factor-binding protein 1 (IGFBP1), IGFBP1 (gene 3484)
Kind of assay: LTEA_HepaRG_IGFBP1: Life Technologies and Expression Analysis (LTEA) Assay for Insulin-like growth factor-binding protein 1 (IGFBP1) using HepaRG (AID 2283508). The note with it: mRNA level, 48 h; actives raise or lower the signal. The protocol: LTEA_HepaRG is a cell based, multiplexed-readout assay that uses HepaRG, a human liver cell line, with measurements taken at 48 hours after chemical dosing on a 96-well plate.LTEA_HepaRG_IGFBP1 is one of 102 assay component(s) measured in the LTEA HepaRG cell culture assay. It is a marker of Cell proliferation, survival, death.Data from the assay component LTEA_HepaRG_IGFBP1 was analyzed into 1 endpoint. This assay endpoint, LTEA_HepaRG_IGFBP1, was analyzed with bidirectional fitting relative to DMSO as the negative control and baseline of activity. Using a type of inducible reporter, measures of mRNA induction for gain or loss-of-signal activity can be used to understand regulation of transcription factor activity. To generalize the intended target to other relatable targets, this assay endpoint is annotated to the transporter intended target family, where the subfamily is hormone carrier protein.
A total of 1060 chemcials from the ToxCast library were tested in eight-point concentration-response experiments. Cell culture and cytotoxicity assays were conducted at Thermo Fisher Scientific's Custom Services facility (Madison, WI). A single lot of human HepaRG cells (Thermo Fisher Scientific, Frederick, MD) was used for the cell culture experiments. 96-well format collagen type I coated plates of human HepaRG cells were prepared using established methods. Briefly, cryopreserved HepaRG cells were thawed, plated at a density of approximately 100,000 cells/well in HepaRG Thaw, Plate, and General Purpose media (HPRG770, Thermo Fisher Scientific), and incubated for 48 hours. 0.5% DMSO was selected as vehicle control to balance the requisite need of DMSO in HepaRG cultures to maintain differentiation (for example, baseline metabolism, proportions of hepatocytes vs. cholangiocytes), while enabling further hepatic receptor pathway activation (for example, PXR and CAR) in response to chemical exposure. 48 hours after plating, the culture medium was replaced with HepaRG Serum-Free Incudtion Media. Cells were exposed to each test chemical in duplicate and maintained in CO2 incubators for another 48 hours. Chemical plates were thawed to room temperature and 200x concentrations of treatment groups were prepared. 8-point conentration-reponse curves were made with the highest exposure at 100 uM, followed by half-log dilutions, all in 0.5% DMSO. Each test plate contained variouse controls, induction positive controls (1mM phenobarbital), cytotoxicity positive controls ([…] aflatoxin B1), vehicle controls (0.5% DMSO), and total lysis controls (0.5% DMSO). Cell morphology images were taken using an Essen IncuCyte FLR automated microscope, with six 96-well plates imaged in about 24 minutes. Images were captured and exported and JPEG files. Spent culture media was transfered to black-well plates for the LDH assay, and remaining media was sorted at -80 C for later use. Cells were treated with RLT buffer and frozen until shipped for gene expression analysis. Total RNA was isolated from the cell suspension in 75 uL of Buffer RLT (Qiagen, Germantown, MD 20874) by Quintiles/Expression Analysis (Durham, NC) using a custom isolation procedure. Total RNA from each plate well was transferred to a preamplification plate. Fluidigm's 96.96 Dynamic ArrayTM (Fluidigm, Amsterdam, the Netherlands) technology was used for gene expression analyses by quantitative reverse transcription polymerase chain reaction (qRT-PCR, performed by Quintiles/Expression Analysis, Durham, NC)89. Standard TaqManTM Assays (Applied Biosystems/ThermoFisher Scientific, Foster City, CA) were used to assess the expression of 93 genes selected based on their selectivity and sensitivity to important hepatic receptors known to be modulated by environmental chemicals; importance in human hepatocyte functionality; and hepatotoxicity. […]
Regarding `COC(=O)N(OC)c1ccccc1COc1ccn(-c2ccc(Cl)cc2)n1`, the AC50 is 64.3 µM (active).

In the case of `COC(=O)C=C(C)OP(=O)(OC)OC`, the compound was called inactive.

Turning to `O=C(O)COc1nc(Cl)c(Cl)cc1Cl`, the compound was called inactive.

For the compound `Fc1ccc(Oc2ccnc3cc(Cl)cc(Cl)c23)cc1`, the AC50 was 57.2 µM (active).

As for `CCOC(=O)CC(SP(=S)(OC)OC)C(=O)OCC` (stereo not given), the call was inactive.

`COC(=O)C(C)Oc1ccc(Oc2ccc(Cl)cc2Cl)cc1` (stereo not given): the compound was called inactive.

Consider `CC(C)Oc1cc(-n2nc(C(C)(C)C)oc2=O)c(Cl)cc1Cl`, for which the AC50 is 76.8 µM (active).

As to `CC1COC(Cn2cncn2)(c2ccc(Oc3ccc(Cl)cc3)cc2Cl)O1` (stereo not given), the AC50 was 19 µM (active).

Turning to `COc1nc(NC(C)C)nc(NC(C)C)n1`, the call was inactive.

`CN(C)C(=S)SSC(=S)N(C)C`: the outcome was inactive.

On to `Oc1ccccc1-c1ccccc1`, for which the compound was called inactive.

With `CC(C)(C)c1ccc(CSc2cnn(C(C)(C)C)c(=O)c2Cl)cc1`, the AC50 is 3.43 µM (active).

Take `CCc1nn(C)c(C(=O)NCc2ccc(C(C)(C)C)cc2)c1Cl`: the AC50 is 2.34 µM (active).

With `CCON=C(CC)C1=C(O)CC(c2c(C)cc(C)cc2C)CC1=O` (stereo not given), the compound was classed as inactive.

As to `N#Cc1cc(Br)c(O)c(Br)c1`, the AC50 was 19.3 µM (active).

With `CCNc1nc(Cl)nc(NC(C)C)n1`, the outcome was inactive.

With `CO/C=C(/C(=O)OC)c1ccccc1Oc1cc(Oc2ccccc2C#N)ncn1`, the AC50 is 63.6 µM (active) and 72.5 µM (active) and 76.7 µM (active).

For the compound `O=C(Nc1ccccc1)Nc1ccnc(Cl)c1`, the AC50 was 63.4 µM (active).

Take `N#CC(CCc1ccc(Cl)cc1)(Cn1cncn1)c1ccccc1` (stereo not given): the AC50 is 74.4 µM (active).

Take `CCCCNC(=O)n1c(NC(=O)OC)nc2ccccc21`: the call was inactive.

`CCNc1nc(Cl)nc(NCC)n1`: the outcome was inactive.

On to `CCCC1COC(Cn2cncn2)(c2ccc(Cl)cc2Cl)O1` (stereo not given), for which the AC50 is 34.4 µM (active).

For `Cc1c(F)c(F)c(COC(=O)C2C(/C=C(\Cl)C(F)(F)F)C2(C)C)c(F)c1F` (stereo not given), the compound was called inactive.

As for `CS/C(C)=N/OC(=O)N(C)SN(C)C(=O)O/N=C(\C)SC`, the call was inactive.

Regarding `CCOC(=O)C(Cl)Cc1cc(-n2nc(C)n(C(F)F)c2=O)c(F)cc1Cl` (stereo not given), the outcome was inactive.

For the compound `CCCCC(CC)COC(=O)c1ccccc1C(=O)OCC(CC)CCCC` (stereo not given), the call was inactive.

Turning to `COP(=S)(OC)Oc1nc(Cl)c(Cl)cc1Cl`, the compound was classed as inactive.

For the compound `COc1cnc(OC)n2nc(NS(=O)(=O)c3c(OCC(F)F)cccc3C(F)(F)F)nc12`, the compound was classed as inactive.

On to `Cc1ccc(-c2c(Cl)nc(C#N)n2S(=O)(=O)N(C)C)cc1`, for which the AC50 was 13.6 µM (active).

With `C=CC1(C)OC(=O)N(c2cc(Cl)cc(Cl)c2)C1=O` (stereo not given), the compound was classed as inactive.

`CNC(=S)S`: the compound was called inactive.

Turning to `C=CCC1=C(C)C(OC(=O)C2C(C=C(C)C)C2(C)C)CC1=O` (stereo not given), the compound was called inactive.

Turning to `CCOc1cc(Oc2ccc(C(F)(F)F)cc2Cl)ccc1[N+](=O)[O-]`, the AC50 was 68.8 µM (active).

Turning to `CC(C)C1(C)N=C(c2nc3ccccc3cc2C(=O)O)NC1=O` (stereo not given), the compound was classed as inactive.

As to `COc1ccc(C(c2ccc(OC)cc2)C(Cl)(Cl)Cl)cc1`, the AC50 is 72.3 µM (active).

`CC1=C(C(=O)Nc2ccccc2)SCCO1`: the call was inactive.

As for `COP(N)(=O)SC` (stereo not given), the compound was called inactive.

Consider `COC(=O)c1ccccc1C(=O)OC`, for which the outcome was inactive.

Take `CC(Oc1ccc(Cl)cc1Cl)C(=O)O` (stereo not given): the compound was called inactive.

For `Cc1cc(Cl)ccc1OCC(=O)O`, the compound was called inactive.
